Source: PubChem (National Center for Advancing Translational Sciences (NCATS))
TRHR ag – TRH receptor (human) agonism; 360,000 tested, 0.18% active; TRHR cells, calcium flux fluo-8, FDSS agonist mode; activation, % at 2 µM; P34981
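In this calcium-flux screen, cells bearing human TRHR are dye-loaded with fluo-8, baselined for 10 cycles, then exposed to library compounds; positive kinetic calcium responses during the agonist phase mark hits, with TRH as control.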
TRHR enhancer – TRH receptor (human) allosteric enhancement; 360,000 tested, 0.66% active; P34981; enhancement, % at 2 µM; TRHR cells, fluo-8 calcium fluorescence, EC20 TRH enhancement; in the data active = enhancement above about 30%
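TRHR-expressing cells loaded with fluo-8 calcium dye were read kinetically (ex 480/em 530) during compound addition, then stimulated with an EC20 of TRH (10 nM final). Enhancement of the Gq-mediated intracellular calcium response was scored.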
D1 PAM – potentiators of human D1 dopamine receptor; P21728; HEK293 TREx D1 cells, calcium flux, dopamine EC20 potentiation; potentiation, % at 10 µM; 360,000 tested, 0.036% active; AID 504651; in the data active = potentiation above about 30%
Target sequence (P21728 whole entry, looked up): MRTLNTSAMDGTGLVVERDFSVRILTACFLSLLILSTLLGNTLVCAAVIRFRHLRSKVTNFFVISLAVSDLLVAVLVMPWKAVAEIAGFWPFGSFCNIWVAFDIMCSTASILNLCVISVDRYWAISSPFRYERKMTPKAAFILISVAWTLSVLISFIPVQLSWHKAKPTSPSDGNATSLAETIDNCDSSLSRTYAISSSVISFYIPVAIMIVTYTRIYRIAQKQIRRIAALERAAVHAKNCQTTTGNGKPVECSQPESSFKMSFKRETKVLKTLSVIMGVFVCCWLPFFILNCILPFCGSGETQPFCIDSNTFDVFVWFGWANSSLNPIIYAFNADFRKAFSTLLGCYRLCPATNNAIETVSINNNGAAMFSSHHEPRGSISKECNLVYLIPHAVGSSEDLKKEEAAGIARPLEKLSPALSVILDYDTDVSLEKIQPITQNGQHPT
D1 agonist – agonists of human D1 dopamine receptor. P21728. HEK293 T-REx D1 cells, calcium flux, agonist mode. AID 504660. activation, % at 2 µM. 360,000 tested, 1% active
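Agonism was scored from calcium flux recorded over 180 s (1 read/s) after pintool compound addition, following a 10-cycle baseline. Cells were inducible force-coupled HEK293 TREx D1, plated overnight at 30 C and loaded with no-wash calcium dye.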
D1 antagonist – antagonists of human D1 dopamine receptor; activity change, negative = inhibition, % at 10 µM; P21728; HEK293 TREx D1 cells, calcium flux, dopamine EC80; active compounds read low; AID 504652; 360,000 tested, 3.2% active; in the data active = activity change below about -30%
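Tetracycline-induced HEK293 Trex D1 cells, force-coupled to calcium, dye-loaded; compounds added and read 180 s, then EC80 dopamine added and calcium flux tracked kinetically another 180 s.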
Each line names hits and unclear results; the compound was inactive in the other large screens; ! = not active in a repeat. Only some compounds are listed: those with a hit (about 4.7% of all), similar ones and a draw of the others. Cut-off read from the data, not from the text of the source, unless noted: active = activation above about 30%; inactive = the rest.

Cn1c2ccccc2c(=O)c2c(=O)n(-c3ccccc3)c(C3CCCCC3)nc21	none
O=C1Nc2ccccc2/C1=C/c1ccc([N+](=O)[O-])cc1	none
Cc1ccccc1-c1nc(CS(=O)(=O)CC(=O)NCC(C)c2ccccc2)c(C)o1 (stereo not drawn)	none
CCn1ccc2c(OCC(=O)NCc3ccc(C)cc3)cccc2c1=O	none (no result: D1 antagonist)
CCOc1ccc(/C=N/NC(=O)Cc2csc(Nc3cccc(C(F)(F)F)c3)n2)c(OCC)c1	D1 antagonist -32
O=c1cc(O)c(-c2ccc(Cl)c(Cl)c2)c(Cl)[nH]1	TRHR enhancer 35.0
c1ccc(Cc2ccc(OCCCNC3CCCC3)cc2)cc1	D1 agonist 56
CCOC(=O)Cc1sc(N)nc1C	none
Cc1sc2ncn(CC(=O)Nc3ccc(F)cc3Cl)c(=O)c2c1S(=O)(=O)N1CCN(c2ncccn2)CC1	none
CC(C)CC1NC(=O)N(CC(=O)Nc2cccc(Br)c2)C1=O (stereo not drawn)	D1 antagonist -39
O=C(N/N=C/c1ccco1)Nc1ccccc1	none
O=C(NCNC(=O)c1ccccc1)c1ccccc1	none
CCN(CC(=O)NCCCn1ccnc1)S(=O)(=O)c1ccc(C)cc1	none (no result: D1 PAM)
COc1ccc(/C=C2\CCCc3c2nc2ccccc2c3C(=O)O)cc1OC	TRHR ag 214, D1 agonist 236, D1 antagonist -35
Cc1cccc(NC(=O)C(NS(=O)(=O)c2cccc3nsnc23)c2ccccc2)c1C (stereo not drawn)	none
CNC(=O)/C(C#N)=C/c1cn(CC(=O)NCc2ccco2)c2ccccc12	none
OC(COc1ccc2cc(Br)ccc2c1)CN1CCN(c2ccccn2)CC1 (stereo not drawn)	none
CCOc1ccccc1CNC(=O)C1CCN(S(=O)(=O)c2c(C)noc2/C=C/c2ccc(C)cc2)CC1	none
O=C1CSc2ccc(S(=O)(=O)N3CCN(c4ccccc4F)CC3)cc2N1	none
O=C(Nc1ccc(N2CCN(C(=O)c3ccco3)CC2)cc1)c1ccc(Br)cc1	D1 antagonist -32
Cc1ccc(C(=O)OCCOc2cccc(Cl)c2)cc1S(=O)(=O)N1CCOCC1	D1 agonist 31
CCc1cc2c(s1)c1cnn(Cc3ccccc3F)c(=O)c1n2C	none
CCc1nn(CC(=O)NCCC(C)C)c(=O)c2cc3occc3n12	none
Cc1ccc(NC(=O)c2nnn(Cc3cccc(C(F)(F)F)c3)c2N)c(C)c1	D1 antagonist -45
Cc1csc(NC(=O)c2ccc(COc3ccccc3)o2)n1	TRHR enhancer 30, D1 antagonist -35
CCc1ccc(NS(=O)(=O)c2ccc3c(c2)oc(=O)n3C)cc1	D1 antagonist -34
COc1cccc(-c2csc(N3CCN(CC(=O)Nc4ccc5c(c4)OCO5)CC3)n2)c1	none
Cc1ccccc1CN1CCN(CC(=O)NCCCN2CCN(c3ccc(F)cc3)CC2)C1=O	D1 antagonist -65
CCCCOc1ccc(C(=O)Nc2ccc(SC(F)F)cc2)cc1OC	none
COc1cccc(CNC(=O)CN2CCC(c3nc4ccc(C)cc4[nH]3)CC2)c1	D1 antagonist -38
Cc1ccc(/C=C/C(=O)Nc2ccc(Cl)cc2Cl)cc1	none
COc1ccc(NC(=O)CC2C(=O)N(c3ccc(F)cc3)C(=O)N2CCc2sccc2C)cc1 (stereo not drawn)	none
NC(=O)c1ccccc1NS(=O)(=O)c1ccc2c(c1)OCCO2	D1 antagonist -35.7
COc1ccc(C(CNC(=O)c2nn(-c3ccccc3)c(=O)c3ccccc23)N2CCOCC2)cc1 (stereo not drawn)	TRHR enhancer 32
NCCCCCc1cn([C@@H](CCC(=O)O)C(=O)NCCCCCCCCCCC(=O)N2CCNCC2)nn1	none
COc1ccc2c(c1)c1ncn(Cc3ccc(F)cc3)c(=O)c1n2C	none
COc1ccc(C(=O)N[C@H](C(=O)NCc2ccc(C)cc2)C(C)C)cc1	none
Cc1cccc(C(=O)N/N=C/c2ccncc2)c1	D1 antagonist -37.3
Cc1ccc(C(=O)Nc2cc(Cl)ccc2-n2cncn2)o1	TRHR enhancer 36
CCCCC1(C(=O)OC)NC(c2ccc(O)cc2)C2C(=O)N(c3ccccc3)C(=O)C21 (stereo not drawn)	none
Cc1ccc(NC(=O)CN2C(=O)CCn3nc(-c4cccn4C)cc32)c(Cl)c1	none
O=C(Cn1cc([N+](=O)[O-])cn1)Nc1cccnc1	none
O=C(Nc1ccc(F)c(Cl)c1)C1CC(=O)N(Cc2ccco2)C1 (stereo not drawn)	D1 antagonist -43
CC(C)NC(=O)NC(=O)COC(=O)/C=C/c1ccc2c(c1)OCO2	D1 antagonist -30.4
N#Cc1nc(-c2ccccc2F)oc1NC1CCCCC1	D1 antagonist -34 (no result: D1 PAM)
COc1cccc(/C=N/Nc2nc(N3CCCC3)nc(N3CCCC3)n2)c1O	none
CCOC(=O)N1CCN(c2ccc(C(=O)c3ccccc3)cc2F)CC1	D1 antagonist -42
CC1CCN(S(=O)(=O)c2cn(C)c(=O)n(C)c2=O)CC1	D1 antagonist -61
CN(C)CC1CCCCC1C1(O)c2ccccc2CSc2sccc21 (stereo not drawn)	D1 agonist 78
CC(=O)c1ccc(NC(=O)COc2ccccc2C(=O)Nc2ccc(C)cn2)cc1	none (no result: D1 antagonist)
CCOC(=O)c1c(C)oc2nc(C)nc(N3CCN(c4ccccc4F)CC3)c12	none
COc1ccc(CCN(C)C(=O)C2CC(=O)N(Cc3ccc(C)cc3)C2)cc1OC (stereo not drawn)	D1 antagonist -34 (no result: D1 PAM)
Cc1cccc(N2CCN(C(=O)c3cc4ccccc4oc3=O)CC2)c1C	D1 antagonist -76
CCOc1cc(CNCCSc2nnnn2-c2ccccc2)ccc1OC	D1 agonist 30
CCOC(=O)c1ccc(NC(=S)N2CCCC(C)C2)cc1 (stereo not drawn)	none (no result: D1 antagonist)
Cn1cc(C(=O)NCN2CCCCC2)c2ccccc21	D1 antagonist -39.6
COCCOC(=O)c1[nH]c2c(c1C)C(=O)CC(c1ccc(F)cc1)C2 (stereo not drawn)	D1 agonist 64
Cc1oc(-c2cc3c(cc2Cl)OCO3)nc1CN1CCCC1c1ccc(F)cc1 (stereo not drawn)	none
O=C(Cc1ccccc1)Nc1ccc(NC(=O)c2cccs2)cc1Cl	D1 antagonist -30.8
Cn1c(=O)oc2cc(S(=O)(=O)NCc3ccc(Cl)cc3)ccc21	D1 antagonist -37
COc1ccc(NC(=O)CSc2nc(-c3ccccc3)cc(-c3cc(OC)c(OC)c(OC)c3)c2C#N)c(OC)c1	D1 agonist 33
Cc1cccc(/C=N/NC(=O)C2CCCNC2=O)c1 (stereo not drawn)	D1 antagonist -85
